About 79,000 compounds went through this panel and 15% of them were active in at least one assay; those are over-represented in the sample as a whole. Active and inactive are the calls of the source. No stated cut-off is given here; in the data, active means growth inhibition above about 70%; inactive means the rest.
Assay: NCI Yeast Anticancer Drug Screen. Data for the rad50 strain (AID 155);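 further: 0% = growth of vehicle-only cultures of the same strain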
Conditions: S. cerevisiae rad50 strain growth inhibition; at 50.0 µM; stronger effect = higher value
In short: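 Vehicle-treated cultures provide the reference for the growth inhibition reported for compound-exposed, repair-deficient yeast.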
With `CC(NC1=CC(=O)c2cccnc2C1=O)C(O)c1ccccc1` (stereo unspecified) the growth inhibition was 82.8% (active). With `CC(Oc1ccccc1)C(O)(c1ccc(N(C)C)cc1)c1ccc(N(C)C)cc1` (stereo unspecified) the growth inhibition was 3.3% (inactive). With `Cc1cc2c3ccccc3n(C)c2c2c1C(=O)c1ccccc1C2=O` the growth inhibition was 15.8% (inactive). For `O=C(NNC(=O)c1ccc2ccccc2c1)c1ccc(Cl)c(Cl)c1`, the growth inhibition was -13.3% (inactive). In the case of `COc1nc(NC2OC(CO)C(O)C(O)C2O)c(/C=N/O)c(=O)n1C` (stereo unspecified), the growth inhibition is reported as 4.55% (inactive). For `COCCCNC(=O)C1C(=O)C(=O)N(CCCOC)C1=O` (stereo unspecified), the growth inhibition was -2.35% (inactive). In the case of `O=C(N=Nc1c(O)[nH]c2c(Cl)cc(Cl)cc12)C(=O)Nc1cccc(C(F)(F)F)c1`, the growth inhibition is reported as -8.85% (inactive). For `CC(=O)CC(O)(C(F)(F)Cl)C(F)(Cl)Cl` (stereo unspecified), the growth inhibition was -35.5% (inactive). With `Cc1ccc(N=Cc2ccc(C(N)=S)cc2)cc1` the growth inhibition was 7.05% (inactive). For `O=C(O)C1CCCN1Cc1ccc2c(c1)OCO2` (stereo unspecified), the growth inhibition was -5.1% (inactive). In the case of `C[N+](C)(C)c1cc[c]([Sn]([c]2ccc([N+](C)(C)C)cc2)([c]2ccc([N+](C)(C)C)cc2)[c]2ccc([N+](C)(C)C)cc2)cc1`, the growth inhibition is reported as 16.4% (inactive). In the case of `O=C(Cl)c1c(F)c(F)c(F)c(F)c1F`, the growth inhibition is reported as -29.6% (inactive). For `Cc1cn(C2CC(O)C(CO)C2C)c(=O)[nH]c1=O` (stereo unspecified), the growth inhibition was -7.45% (inactive). In the case of `CCCCOc1cc(C(=O)O)ccc1[N+](=O)[O-]`, the growth inhibition is reported as -10.7% (inactive). In the case of `O=C(O)C(Cc1ccccc1)NS(=O)(=O)Cc1ccccc1` (stereo unspecified), the growth inhibition is reported as -14.1% (inactive). For `CC(C)CC(NC(=O)c1cc([N+](=O)[O-])cc([N+](=O)[O-])c1)C(=O)O` (stereo unspecified), the growth inhibition was -2% (inactive).

— PubChem BioAssay (NCI)
